Pyk2 oligo antag – blocks oligomerization of human Pyk2 in cells; z-score (the deposit names both 25 µM and 10 µM); Q14289; Q293 cells, Pyk2 FERM NanoBiT luminescence; hits give low values; 99,000 compounds, 0.83% hits;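 active = Z-score of -3 or lower, scaled per plate to the spread of control and sample wells; inactive = z-score above -3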;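 note: negative z-score means lost luminescence so less FERM oligomerization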
CYP2C9 inh – human CYP2C9 inhibition. P11712. inhibition, % at 5 µM. CYP2C9 Supersomes, luciferin-H conversion, luminescence. 96,000 compounds, 20% hits;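 active = blocking of liver enzyme CYP2C9 beyond about 50% at 5 µM, limit read from the data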
Target sequence (P11712 whole entry, looked up): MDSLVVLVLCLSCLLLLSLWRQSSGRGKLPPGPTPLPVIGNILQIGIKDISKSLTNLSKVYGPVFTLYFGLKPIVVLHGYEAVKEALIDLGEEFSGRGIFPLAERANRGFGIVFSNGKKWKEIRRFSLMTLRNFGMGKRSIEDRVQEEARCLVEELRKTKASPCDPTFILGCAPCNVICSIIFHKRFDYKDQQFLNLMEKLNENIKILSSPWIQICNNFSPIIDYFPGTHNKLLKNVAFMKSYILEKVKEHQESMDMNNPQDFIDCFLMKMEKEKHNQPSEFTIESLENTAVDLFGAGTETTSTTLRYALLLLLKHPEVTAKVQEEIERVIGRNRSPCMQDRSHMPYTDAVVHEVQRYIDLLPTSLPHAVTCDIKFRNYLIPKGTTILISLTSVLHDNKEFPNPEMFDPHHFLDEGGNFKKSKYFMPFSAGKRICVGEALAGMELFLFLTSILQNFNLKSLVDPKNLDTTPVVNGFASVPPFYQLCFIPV
CYP2C19 inh – inhibitors of human CYP2C19 | P33261 | CYP2C19 Supersomes, luciferin-H EGE luminescence, 30 min | 96,000 compounds, 21% hits | AID 778 | inhibition, % at 5 µM;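 active = CYP2C19 inhibition above a set limit at 5 µM in the primary screen, cut at about 50% in these data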;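 note: plate controls were negative control wells for no effect and 2.5 mM tranylcypromine positive control for full effect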
CYP2C9 activ – CYP2C9 (human) activation; activation factor at 5 µM; P11712; 96,000 compounds, 1.4% hits; AID 1024; recombinant CYP2C9, luciferin-H conversion, luminescence; hits give high values; factor 1 = untreated enzyme, 0 = blocked;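 active = activation factor of 2 or more for CYP2C9 at a 5 µM dose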;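 note: 0 = sulfaphenazole-blocked wells and 1 = vehicle-only wells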
CYP2C19 activ – increases human CYP2C19 enzyme activity | P33261 | recombinant CYP2C19, luciferin-H EGE luminescence; hits give high values; 0 = fully inhibited enzyme, 1 = untreated enzyme | activation factor at 5 µM | 96,000 tested, under 10 active | AID 1025;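 active = activation factor of at least 2 at 5 µM in the primary screen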;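 note: 0 = wells with 2.5 mM tranylcypromine and 1 = vehicle-only wells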
* hit, by the source's call; nt = no result given. Hits are enriched below; roughly 28% of the tested compounds scored in any of these assays.

SMILES	Pyk2 oligo antag	CYP2C9 inh	CYP2C19 inh	CYP2C9 activ	CYP2C19 activ
O=S(=O)(CCc1nc2ccccc2o1)c1ccc(Cl)c(Cl)c1	0.81	-6	23	1.1	0.8
CCC(CC)c1nnc(NC(=O)C2COc3ccccc3O2)s1 (stereo not drawn)	-0.33	nt	nt	nt	nt
COc1ccc(S(=O)(=O)Cc2ccc(C(=O)N3CCc4ccccc4C3)o2)cc1	nt	53*	89*	0.5	0.1
CCOC(=O)c1c(C)[nH]sc1=S	0.29	14	8	0.9	0.9
CCOc1ccccc1NC(=O)CN(c1ccc(C)cc1)S(=O)(=O)c1c(C)n[nH]c1C	-2	95*	73*	0.1	0.3
O=C(NCc1ccc(Cl)cc1)C1C2C=CC3(CN(Cc4cccnc4)C(=O)C13)O2 (stereo not drawn)	-0.2	53*	30	0.5	0.7
Cn1c(CNc2ccccc2)nc2ccccc21	-0.27	34	52*	0.7	0.5
c1ccc(-c2noc(-c3cccc4ccccc34)n2)nc1	-1.4	1	64*	1	0.4
CSc1ncc(Cl)c(C(=O)Nc2nnc(SC/C=C/c3ccccc3)s2)n1	-2.4	99*	80*	0	0.2
COC(=O)c1ccccc1NC(=O)/C=C/c1cc(OC)c(OC)c(OC)c1	-2	1	6	1	0.9
O=C(Nc1ccccc1)N(C1=NCCCCS1)c1cccc2ccccc12	-1.3	20	61*	0.8	0.4
c1ccc(-c2cc(N3CCCCC3)ncn2)cc1	-1.1	21	87*	0.8	0.1
COCC(=O)Nc1nc(-c2ccccc2)c(C)s1	0.58	18	52*	0.8	0.5
C=CCOc1ccc(CNn2nnnc2N)cc1	-0.6	-12	10	1.1	0.9
Cn1cnnc1Sc1cc(N2CCN(S(=O)(=O)c3ccc(Cl)c(Cl)c3)CC2)ccc1[N+](=O)[O-]	-0.69	89*	100*	0.1	0
CC(C)(C)NC(=O)C(c1ccncc1)N(Cc1cccs1)C(=O)Cn1nnc(-c2cccs2)n1 (stereo not drawn)	-0.38	92*	92*	0.1	0.1
Cc1cc(C)c(N2CCN(S(=O)(=O)N3CCCCCC3)CC2)c(C)c1	0.02	73*	80*	0.3	0.2
COc1ccc(NC(=O)c2csc(Cc3ccccc3)n2)cc1	-1.1	64*	50*	0.4	0.5
CC(C)(Oc1ccc(Cl)cc1)C(=O)Nc1ccc2oc(-c3ccncc3)nc2c1	0.88	13	-10	0.9	1.1
c1ccc(-n2nnnc2OCCOc2nnnn2-c2ccccc2)cc1	0.43	34	46	0.7	0.5
Cc1ccc(C)c(NC(=O)CCc2ccc(S(=O)(=O)NC3CCCCC3)cc2)c1	0.66	76*	84*	0.2	0.2
COc1ccc(OC)c(CNC(=O)C2CCN(C(=O)N(C)C)CC2)c1	0.31	-31	12	1.3	0.9
COC(=O)c1ccccc1NC(NC(=O)c1ccco1)C(=O)c1ccc(C)cc1 (stereo not drawn)	-0.69	58*	18	0.4	0.8
Cn1c(=O)[nH]c(=O)c2c1nc(NCc1ccccc1)n2CCCc1ccccc1	-1.3	38	32	0.6	0.7
Cc1cccc(-c2noc(-c3ccccc3C(=O)NCC3CCCO3)n2)c1 (stereo not drawn)	-0.86	22	18	0.8	0.8
SMILES	Pyk2 oligo antag	CYP2C9 inh	CYP2C19 inh	CYP2C9 activ	CYP2C19 activ
Clc1ccc(OCc2nn3c(-c4ccncc4)nnc3s2)cc1	-1.5	69*	92*	0.3	0.1
CCOC(=O)N1CCN(C(=O)c2cn(-c3ccc(C)c(C)c3)c(=O)c3ccccc23)CC1	0.26	64*	24	0.4	0.8
CCOc1ccc(OCC)c(NS(=O)(=O)c2ccc3c(c2)CCN3C(=O)C2CCC2)c1	-1.2	79*	33	0.2	0.7
Cc1ccc(C2NC(=O)Cc3ccccc32)cc1 (stereo not drawn)	0.05	2	65*	1	0.3
Cc1cc(C)n(C(=O)CNC(=O)C2COc3ccccc3O2)n1 (stereo not drawn)	-0.25	nt	nt	nt	nt
Cc1ccc(SCCC(=O)N2CCOCC2)cc1	0.53	15	95*	0.9	0
FC(F)(F)c1cc(-c2ccccc2)nc(N2CCCCCC2)n1	-0.11	-4	-3	1	1
Cn1c(=O)c2c(nc(NCc3cccnc3)n2Cc2cccc(C(F)(F)F)c2)n(C)c1=O	-0.34	69*	53*	0.3	0.5
CCC1Oc2ccc(C)cc2N(CC(=O)N(Cc2ccc(C)o2)C2CCCC2)C1=O (stereo not drawn)	-0.86	nt	nt	nt	nt
N#Cc1c(NC(=O)c2cc(-n3cnnc3)ccc2Cl)sc2c1CCCC2	1.2	18	16	0.8	0.8
COC(=O)c1cc(OC)c(OC)cc1NC(=O)c1c(-c2ccccc2Cl)noc1C	-1.6	56*	42	0.4	0.6
NNC(=O)CN1C(c2ccc(Cl)cc2)=Nc2ccc(Br)cc2C1c1ccccc1 (stereo not drawn)	-3.4*	58*	47	0.4	0.5
CSc1ccc(/C=N/NC(=O)c2cccc(O)c2)cc1	0.37	25	38	0.8	0.6
COc1ccc(S(=O)(=O)Nc2cc(C)c(O)c(S(=O)(=O)c3ccccc3)c2)cc1	-0.73	79*	53*	0.2	0.5
CC(OC(=O)c1cc(=O)[nH]c2ccccc12)c1ccccc1 (stereo not drawn)	-4*	54*	38	0.5	0.6
CCOC(=O)c1ccc(N2C(=O)c3n[nH]c(C)c3C2c2cccnc2)cc1 (stereo not drawn)	-3.8*	68*	30	0.3	0.7
O=C(c1c(Cl)nc2sccn12)N1CCN(c2cccc(Cl)c2)CC1	-0.52	69*	83*	0.3	0.2
c1ccc2c(c1)OCC(c1nn3c(Cn4nnc5ccccc54)nnc3s1)O2 (stereo not drawn)	1.4	34	35	0.7	0.7
C=C(C)Cn1c(COc2ccccc2)nnc1SCC(=O)O	0.35	7	2	0.9	1
COc1cccc(C2CC(c3cccc(NS(C)(=O)=O)c3)=NN2C(=O)c2ccccc2)c1OC (stereo not drawn)	-1.4	nt	nt	nt	nt
COc1ccc(Cl)cc1Nc1nc(-c2sc(NC(=O)c3ccco3)nc2C)cs1	nt	62*	43	0.4	0.6
O=c1oc2c(CN3CCOCC3)c(O)ccc2c2c1CCC2	-0.35	15	8	0.9	0.9
COc1cc(C2N(c3ccccc3)CCN2c2ccccc2)cc(OC)c1OC	0.1	41	75*	0.6	0.3
CC1=NOC(=O)/C1=C/c1ccc(-c2ccc(Cl)cc2)o1	-1.4	68*	76*	0.3	0.2
CC(C)c1ccc(C2CC(=O)c3cnc(N4CCc5ccccc5C4)nc3C2)cc1 (stereo not drawn)	0.61	13	34	0.9	0.7
